The list is not random: actives were taken first. Their share in the collection is about 12%.
PLK1 PBD block: qHTS for Inhibitors of PLK1-PDB (polo-like kinase 1 - polo-box domain): Primary Screen; Potency, µM, inactives show max response, negative = inhibition, actives largely listed as inhibitors; Plk1 PBD binding of FITC phosphopeptide, fluorescence polarization; actives 2.8% (n = 360,000); Serine/threonine-protein kinase PLK1 (Homo sapiens), P53350; also: potency is read from the fitted curve at half-maximal effect; series mostly up to about 57 µM; % is scaled to controls: 0 for no effect and ±100 for the full control effect; nearly all actives have a fitted effect of over 65% in size
Target sequence (P53350 whole entry, looked up, the tested form may be a part): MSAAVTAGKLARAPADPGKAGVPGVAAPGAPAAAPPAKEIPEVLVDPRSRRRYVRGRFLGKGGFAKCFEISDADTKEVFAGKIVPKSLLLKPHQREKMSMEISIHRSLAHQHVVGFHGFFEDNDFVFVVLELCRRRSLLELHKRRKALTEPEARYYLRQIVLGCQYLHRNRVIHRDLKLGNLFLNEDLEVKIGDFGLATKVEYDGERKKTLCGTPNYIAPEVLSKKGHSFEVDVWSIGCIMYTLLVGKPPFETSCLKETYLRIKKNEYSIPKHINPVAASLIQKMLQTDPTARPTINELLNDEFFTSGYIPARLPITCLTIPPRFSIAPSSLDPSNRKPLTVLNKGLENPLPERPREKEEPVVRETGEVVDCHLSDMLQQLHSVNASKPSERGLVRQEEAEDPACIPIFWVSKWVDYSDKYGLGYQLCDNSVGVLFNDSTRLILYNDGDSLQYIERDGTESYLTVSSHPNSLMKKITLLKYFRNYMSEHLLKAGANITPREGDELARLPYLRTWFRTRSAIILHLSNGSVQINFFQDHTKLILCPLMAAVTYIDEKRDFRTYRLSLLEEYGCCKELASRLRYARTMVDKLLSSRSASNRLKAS
JMJD2A Tudor inh: qHTS Assay for Inhibitors of JMJD2A-Tudor Domain; AlphaScreen JMJD2A-Tudor / H3K4me3 peptide binding; actives 4.4% (n = 390,000); Lysine-specific demethylase 4A (Homo sapiens), O75164; AID 504339, 2011; Potency, µM (top dose mostly 114 µM), for the others: at the highest dose activity change, negative = inhibition, hits mostly inhibitors; also: potency is read from the fitted curve at half-maximal effect; % is scaled to controls: 0 for no effect and ±100 for the full control effect; nearly all actives have a fitted effect of over 50% in size
BAZ2B inh: qHTS Assay for Inhibitors of BAZ2B | AlphaScreen BAZ2B-H3K14Ac peptide displacement | actives 4.4% (n = 360,000) | AID 504333, 2011 | Potency, µM (titrated, usually from 114 µM), inactives show top-dose activity change, negative = inhibition, usual class: inhibitors; also: potency is read from the fitted curve at half-maximal effect; % is scaled to controls: 0 for no effect and ±100 for the full control effect; nearly all actives have a fitted effect of over 60% in size
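Protein-peptide AlphaScreen: BAZ2B 50 nM, b-H3K14Ac 50 nM, 1x PBS pH 7.4 + 0.01% Tween-20. Preincubation 30 min RT; cpd 30 min RT (top 110 uM); beads 20 min RT, light-protected.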
HP1b binding inh: HTS for Inhibitors of HP1-beta Chromodomain Interactions with Methylated Histone Tails; Chromobox protein homolog 1 (Homo sapiens), P83916; AlphaScreen HP1-beta / biotin-H3K9me3 peptide binding; Potency, µM (top dose mostly 114 µM), inactives show at the highest dose activity change, negative = inhibition, usual class: inhibitors; actives 0.56% (n = 390,000); also: potency is read from the fitted curve at half-maximal effect; nearly all actives have a fitted effect of over 70% in size
Target sequence (P83916 whole entry, looked up): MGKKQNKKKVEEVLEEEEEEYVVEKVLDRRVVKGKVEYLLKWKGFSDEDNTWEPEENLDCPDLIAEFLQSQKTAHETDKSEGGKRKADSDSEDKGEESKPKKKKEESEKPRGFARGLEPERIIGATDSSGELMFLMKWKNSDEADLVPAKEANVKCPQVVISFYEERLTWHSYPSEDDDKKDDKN
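HP1-beta protein (50 nM final) preincubated 30 min at room temperature with biotinylated H3(1-18)K9me3 peptide (50 nM) in PBS pH 7.4, 0.01% Tween-20, then compound added for 30 min. AlphaScreen streptavidin donor/nickel chelate acceptor beads (10 ug/mL final), 30 min dark, luminescence read.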
PI5P4K alpha inh: qHTS for Inhibitors of phosphatidylinositol 5-phosphate 4-kinase (PI5P4K); Phosphatidylinositol 5-phosphate 4-kinase type-2 alpha (Homo sapiens), P48426; PI5P4Kalpha enzyme, ADP-Glo luminescence, 60 min; stronger effect = lower value; max response, %; actives 1.2% (n = 330,000); active = max response of -50% or lower; inconclusive = between -30% and -50%; inactive = -30% or higher; also: value at the top dose of about 77 µM; % is scaled to controls: 0 for no effect and ±100 for the full control effect
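Enzyme plus substrate dispensed, test compounds pinned in, then ATP (5 microM final) added. After 60 min at RT, ADP-Glo reagent 1 for 45 min and reagent 2 for 30 min preceded luminescence imaging.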
G9a inh: qHTS Assay for Inhibitors of Histone Lysine Methyltransferase G9a; Potency, µM (titrated, usually from 102 µM), for inactives: at the top dose activity, negative = inhibition, actives largely listed as inhibitors; AID 504332, 2011; G9a H3K9 monomethylation, AlphaScreen, 2 h; actives 8.8% (n = 350,000); also: potency is read from the fitted curve at half-maximal effect; % is scaled to controls: 0 for no effect and ±100 for the full control effect; nearly all actives have a fitted effect of over 75% in size
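Quantitative HTS format: methyltransferase activity on a biotin-tagged H3K9 peptide is measured by AlphaScreen, using a rabbit anti-monomethyl-H3K9 antibody with streptavidin donor and anti-IgG acceptor beads. Final levels are 20 nM enzyme, 500 nM peptide, 20 uM SAM; 2 h RT.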
Active calls of the source: *; [ ] = dose if it differs, or a comment. Unless noted, calls follow the shape of the dose curve; as a rule, active = well fitted curve in the direction sought with a large enough effect; inconclusive = small, poorly fitted or top-dose-only effect, or another doubt; inactive = no such curve, though single readings can be large; an effect the other way counts as inactive or inconclusive.

Results for CSc1nc(C)c(C(=O)Nc2ccccc2)c(-c2ccco2)c1C#N ?
PLK1 PBD block: -8.9%; JMJD2A Tudor inh: -6.2%; BAZ2B inh: 0.1%; HP1b binding inh: 33.3%; PI5P4K alpha inh: -0.7; G9a inh: -8.0%[59 µM]

How did CC1=NCC(C)c2c1[nH]c1ccccc21 (stereo not drawn) do in these assays?
PLK1 PBD block: -7.3%; JMJD2A Tudor inh: inconclusive; BAZ2B inh: inconclusive; HP1b binding inh: inconclusive; PI5P4K alpha inh: -14.1; G9a inh: 12.6µM*

How did O=C(NCc1ccco1)C1CCCN(c2nnc(-n3cccc3)s2)C1 (stereo not drawn) do in these assays?
PLK1 PBD block: inconclusive; JMJD2A Tudor inh: 56.2µM*; BAZ2B inh: inconclusive; HP1b binding inh: inconclusive; PI5P4K alpha inh: -16.7; G9a inh: -4.5%

How did O=[N+]([O-])c1ccc2nc[nH]c2c1 do in these assays?
PLK1 PBD block: -2.8%; JMJD2A Tudor inh: -2.8%; HP1b binding inh: 12.7%[57 µM]; PI5P4K alpha inh: 1.4

How did CN1CCN(S(=O)(=O)c2cccc(C(=O)Nc3ccc(Br)cc3Br)c2)CC1 do in these assays?
PLK1 PBD block: -5.7%; JMJD2A Tudor inh: -19.1%; HP1b binding inh: 5.8%; PI5P4K alpha inh: -0.6

How did COc1ccc(C(C(=O)NCc2ccccc2)N(Cc2cccnc2)C(=O)c2snc(C(N)=O)c2N)cc1OC (stereo not drawn) do in these assays?
PLK1 PBD block: -10.5%; JMJD2A Tudor inh: -10.6%; BAZ2B inh: -7.8%; HP1b binding inh: 33.0%; PI5P4K alpha inh: 0.2; G9a inh: -3.9%

How did O=C(CSc1nnnn1-c1cccc2c1CCCC2)N1CCCC1 do in these assays?
PLK1 PBD block: 4.74µM*; JMJD2A Tudor inh: -19.8%[11.4 µM]; BAZ2B inh: -6.6%; HP1b binding inh: inconclusive; PI5P4K alpha inh: inconclusive; G9a inh: -13.3%[59 µM]

How did O=C(N/N=C/C=C/c1ccco1)c1cnccn1 do in these assays?
PLK1 PBD block: -11.4%; JMJD2A Tudor inh: 50.1µM*; BAZ2B inh: 13.7%; HP1b binding inh: 7.4%; PI5P4K alpha inh: -1.5; G9a inh: 44.7µM*

Results for O=C(NCc1ccc(Cl)cc1)N1CCN(S(=O)(=O)c2ccccc2)CC1 ?
PLK1 PBD block: -13.1%; JMJD2A Tudor inh: -12.2%; BAZ2B inh: -2.7%; HP1b binding inh: -14.0%; PI5P4K alpha inh: 0.3; G9a inh: 50.1µM*

Results for O=C(CCC(=O)OCc1ccc(C(=O)Oc2ccc(Cl)cc2)cc1)Nc1ccccc1 ?
PLK1 PBD block: -7.9%; JMJD2A Tudor inh: -8.9%; BAZ2B inh: -10.0%; HP1b binding inh: 32.0%; PI5P4K alpha inh: 6.4; G9a inh: 16.6%[59 µM]

Results for Cc1c(NS(=O)(=O)c2ccccc2)cc(Cl)c(O)c1C ?
PLK1 PBD block: 4.4%; JMJD2A Tudor inh: 89.1µM*; BAZ2B inh: -9.0%; HP1b binding inh: inconclusive; PI5P4K alpha inh: -16.3; G9a inh: inconclusive

How did Cn1c(NC(=O)c2ccccc2)c(-c2ccccn2)c(=O)c2ccccc21 do in these assays?
PLK1 PBD block: -6.8%; JMJD2A Tudor inh: 31.6µM*; BAZ2B inh: 8.1%; HP1b binding inh: 6.8%; G9a inh: inconclusive

How did CCS(=O)(=O)n1nc(-c2ccco2)nc1NCc1ccc(C(C)C)cc1 do in these assays?
JMJD2A Tudor inh: -6.0%; BAZ2B inh: -30.0%; HP1b binding inh: 11.0%; G9a inh: inconclusive

How did COc1ccc(CN(Cc2ccccc2)C(=O)CN2CCN(C)CC2)cc1COc1ccc(NC(C)=O)cc1 do in these assays?
JMJD2A Tudor inh: 35.5µM*; HP1b binding inh: -5.8%

How did CC1(C(=O)NS(=O)(=O)c2ccccc2Cl)CCN1C(=O)Cc1cccc2ccccc12 (stereo not drawn) do in these assays?
PLK1 PBD block: -7.6%; PI5P4K alpha inh: -1.8

Results for COc1cc(C2c3c(oc4cc(C)c(C)cc4c3=O)C(=O)N2CCCN2CCOCC2)ccc1O (stereo not drawn) ?
JMJD2A Tudor inh: -19.6%; BAZ2B inh: -14.2%; HP1b binding inh: -10.0%; G9a inh: 28.2µM*

How did CC(=O)NCc1ccc(S(=O)(=O)N2CCN(c3ccccn3)CC2)cc1 do in these assays?
PLK1 PBD block: -13.7%; JMJD2A Tudor inh: -6.2%; BAZ2B inh: 5.5%; HP1b binding inh: 25.6%; PI5P4K alpha inh: -0.9; G9a inh: inconclusive

What do the screens show for `O=S(=O)(c1ccc(N=C2NN=C(c3cc(F)ccc3F)CS2)cc1)N1CCOCC1`?
PLK1 PBD block: inconclusive; JMJD2A Tudor inh: -32.2%; BAZ2B inh: 23.0%; HP1b binding inh: -18.2%; PI5P4K alpha inh: -50.7*; G9a inh: 10.8%

Results for O=C(/C=C/c1cccs1)NC(=S)Nc1ccc(C(=O)O)cc1 ?
PLK1 PBD block: -14.1%; JMJD2A Tudor inh: -31.0%; BAZ2B inh: -28.5%; HP1b binding inh: 21.5%; PI5P4K alpha inh: -72.4*; G9a inh: inconclusive

How did CCc1n[nH]c(=S)n1/N=C/c1ccc(-c2ccc(Br)cc2)o1 do in these assays?
PLK1 PBD block: -3.7%; JMJD2A Tudor inh: -14.7%; HP1b binding inh: 49.8%; PI5P4K alpha inh: -4.2

Results for C=CCn1c(N2CCN(c3ccc(OC)cc3)CC2)nc2c1c(=O)[nH]c(=O)n2C ?
PLK1 PBD block: -5.0%; JMJD2A Tudor inh: -13.8%; BAZ2B inh: -30.9%; HP1b binding inh: 48.8%; PI5P4K alpha inh: 0.5; G9a inh: 50.1µM*

How did Cc1cc(C)cc(Cn2ncc3c4sc(C)cc4n(C)c3c2=O)c1 do in these assays?
JMJD2A Tudor inh: -27.4%

What do the screens show for `Cc1ccccc1/C=C/C1=NCCN1`?
PLK1 PBD block: -8.3%; JMJD2A Tudor inh: 20µM*; BAZ2B inh: inconclusive; HP1b binding inh: inconclusive; PI5P4K alpha inh: 0.4; G9a inh: 29.9µM*

What do the screens show for `Cc1nn(-c2ncc(C(F)(F)F)cc2Cl)c(=O)n1-c1c(F)cccc1F`?
PLK1 PBD block: 2.6%; JMJD2A Tudor inh: -11.0%; BAZ2B inh: -17.1%; HP1b binding inh: 28.9%; PI5P4K alpha inh: 1.7; G9a inh: 79.4µM*

How did COc1ccc(S(=O)(=O)c2cc3cc(C(C)(C)C)cc(O)c3oc2=O)cc1 do in these assays?
JMJD2A Tudor inh: inconclusive; BAZ2B inh: 25.1µM*; HP1b binding inh: -16.8%; G9a inh: 15.8µM*

What do the screens show for `COc1ccc(-n2c(CNC(=O)c3cc(OC)c(OC)c(OC)c3)n[nH]c2=S)cc1`?
PLK1 PBD block: -7.8%; JMJD2A Tudor inh: 7.08µM*; BAZ2B inh: inconclusive; HP1b binding inh: 32.0%; G9a inh: 8.91µM*

How did COc1cccc(CNc2nc3c(-c4cccc(C)c4)nnn3c3ccccc23)c1 do in these assays?
JMJD2A Tudor inh: 11.6%; BAZ2B inh: 5.7%; HP1b binding inh: 59.2%; G9a inh: 5.9%[59 µM]
